# Screening results (PubChem BioAssay)
# The list is not random: actives were taken first. Their share in the collection is about 7.4%.
# ELG1 genotox: qHTS screen for small molecules that induce genotoxicity in human embryonic kidney (HEK293T) cells expressing luciferase-tagged ELG1 | AID 504466, 2011 | 1.3% of 330,000 active | HEK293T ELG1-luciferase reporter, luminescence, 16 h | Potency, µM (titrated, usually from 46 µM), without a hit: at the highest dose activity change, positive = activation, actives largely listed as activators; also: % of control where 0% means no effect; nearly all actives have a fitted effect of over 60% in size
#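 Genotoxicity was scored as increased ELG1-luciferase reporter signal, measured by ONE-Glo luminescence (30 min, room temperature). Compound or vehicle exposure of the HEK293T reporter cells lasted 16 hr at 37°C.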
# FLuc counter: qHTS profiling assay for firefly luciferase inhibitor/activator using purifed enzyme and Km concentrations of substrates (counterscreen for miR-21 project); Luciferin 4-monooxygenase (Photinus pyralis), P08659; purified FLuc, Km substrates, luminescence inhibition; Potency, µM (highest dose often 57.5 µM), inactives show at the top dose activity change, negative = inhibition, usual class: inhibitors; 6.9% of 360,000 active; AID 588342, 2011;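 also: plate controls were vehicle for no effect and reference inhibitor for full effect; nearly all actives have a fitted effect of over 55% in size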
# Target sequence (P08659 whole entry, looked up): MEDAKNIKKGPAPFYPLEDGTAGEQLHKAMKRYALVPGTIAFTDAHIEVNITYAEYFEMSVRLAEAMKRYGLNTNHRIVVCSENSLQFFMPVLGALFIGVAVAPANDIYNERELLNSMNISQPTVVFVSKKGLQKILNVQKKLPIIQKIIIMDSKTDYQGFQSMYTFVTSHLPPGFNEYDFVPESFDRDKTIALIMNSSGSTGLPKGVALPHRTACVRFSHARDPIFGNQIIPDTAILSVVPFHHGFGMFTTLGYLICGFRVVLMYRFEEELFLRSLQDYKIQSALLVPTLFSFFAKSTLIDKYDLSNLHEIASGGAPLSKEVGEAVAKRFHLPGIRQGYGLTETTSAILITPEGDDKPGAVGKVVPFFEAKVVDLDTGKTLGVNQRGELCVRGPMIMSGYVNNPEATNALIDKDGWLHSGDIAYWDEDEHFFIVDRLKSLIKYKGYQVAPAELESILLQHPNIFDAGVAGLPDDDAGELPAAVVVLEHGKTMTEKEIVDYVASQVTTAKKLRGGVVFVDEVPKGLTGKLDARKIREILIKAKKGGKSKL
#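 Purified P. pyralis luciferase, 10 nM final, with Km-level 10 uM D-luciferin and 10 uM ATP in 50 mM Tris acetate pH 7.5, 10 mM Mg acetate, 0.01% Tween-20, 0.05% BSA; 6-point qHTS titration about 60 µM downward; luminescence read.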
# SMN2 splice enh: qHTS Assay for Enhancers of SMN2 Splice Variant Expression. 2.8% of 210,000 active. Potency, µM (highest dose often 46.1 µM), for inactives: at the highest dose activity change, positive = activation, most hits filed as activators. HEK293 SMN2-luciferase splicing reporter, luminescence, 30-36 h; also: % of control where 0% means no effect; nearly all actives have a fitted effect of over 55% in size
#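 qHTS luciferase splicing reporter: luminescence rises when SMN2 exon 7 is included in transfected HEK293 cells. Compound exposure lasted 30-36 h at 37C, with 4.5 mM final sodium butyrate as control, followed by a ONE-Glo read.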
# Rab9 promoter act: qHTS Assay for Rab9 Promoter Activators; Huh7 Rab9 promoter-luciferase reporter, luminescence, 24 h; Potency, µM (top dose mostly 9.22 µM), for inactives: top-dose activation, negative = inhibition, actives largely listed as activators; 2.8% of 320,000 active; AID 485297, 2010; also: % of control where 0% means no effect; nearly all actives have a fitted effect of over 60% in size
#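 Stable Rab9-luc Huh7, 1500 cells/well, 2 h settle; cmpd in DMSO, 24 h, 37 °C/5% CO2; luciferase reagent 10 min RT; luminescence.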
# KinaseGlo FLuc: Counterscreen for Luciferase (Kinase-Glo TM) Inhibition | AID 1379, 2008 | Kinase-Glo luciferase, ATP luminescence, 8 min | 0.28% of 200,000 active | Luciferin 4-monooxygenase (Photuris pensylvanica), Q27757 | Potency, µM (doses to about 38.3 µM), without a hit: at the top dose activity change, negative = inhibition, hits mostly inhibitors; also: % is scaled to controls: 0 for no effect and ±100 for the full control effect; nearly all actives have a fitted effect of over 60% in size
#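 Light output from Kinase-Glo luciferase with luciferin and 10 uM ATP in 50 mM imidazole pH 7.2, KCl, MgCl2, Tween 20, BSA; compound pin-delivered, 8-min ambient incubation, then luminescence read.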
# NPC1 promoter act: qHTS Assay for NPC1 Promoter Activators | Huh7 NPC1 promoter luciferase reporter, 24 h | Potency, µM (titrated, usually from 9.22 µM), for inactives: at the top dose activation, usual class: activators | 2.4% of 320,000 active | AID 485313, 2010; also: % of control where 0% means no effect; nearly all actives have a fitted effect of over 60% in size
#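 Luminescence from an NPC1 promoter-driven luciferase reporter in stably transfected Huh7 cells was measured after 24 h compound treatment at 37 °C, followed by 10 min ambient incubation with luciferase detection reagent.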
# * = called active by the depositor; ? = inconclusive; / = not tested or not shown; [ ] = dose if it differs, or a comment. Calls follow the shape of the dose curve; as a rule, active = well fitted curve in the direction sought with a large enough effect; inconclusive = small, poorly fitted or top-dose-only effect, or another doubt; inactive = no such curve, though single readings can be large; an effect the other way counts as inactive or inconclusive. Potency is read from the fitted curve at half-maximal effect.
SMILES,ELG1 genotox,FLuc counter,SMN2 splice enh,Rab9 promoter act,KinaseGlo FLuc,NPC1 promoter act
CC(=O)C1=C(O)C(=O)N(c2ccc(Br)cc2)C1c1cccc([N+](=O)[O-])c1 (stereo not drawn),5%,1%,/,3%,/,0%
Cc1ccc(Oc2ccc(OCC(=O)Nc3ccncc3)cc2)cc1,3%,/,/,/,/,/
O=C(NCc1ccccc1)c1cccc(COc2ccccc2Cl)c1,?,15µM*,13µM*,1.8µM*,2%,1.8µM*
O=C(Nc1ccncc1)c1ccccc1Cl,-6%,-11%,/,-5%,/,-1%
O=C(Nc1ccccc1)c1ccc2c(c1)OCCO2,?,4.3µM*,18µM*,1.6µM*,?,0.71µM*
Cc1nn(C)c2c1c(-c1ccccc1)cc(=O)n2CC(=O)NC(C)c1ccccc1 (stereo not drawn),/,0%,/,/,/,/
O=C(CSc1ncn[nH]1)N1CCCCC1,0%,-2%,/,-4%,/,-2%
Cc1cccc(C)c1N/C=C/c1onc(C)c1[N+](=O)[O-],/,3%,-1%,/,-1%,/
Cn1ncc2c(Nc3ccc(Cl)cc3)ncnc21,11%,?,/,-1%,/,-4%
COc1ccc(CN2C(=O)c3ccccc3C(/C=N\OCc3ccc(F)cc3)C2=O)cc1 (stereo not drawn),-7%,21µM*,-52%,3%,-2%,-2%
COc1cc(C(=O)Nc2cc(-c3cn4cccnc4n3)ccc2C)cc(OC)c1OC,13%,12µM*,1%,?,0%,0%
Cc1ccc(OCC(=O)Nc2cccc(C)n2)c(C)c1,4.1µM*,4.3µM*,23%,?,-13%,?
COc1cccc(/C=N/Nc2snc(SC)c2C#N)c1O,3%,4.8µM*,-62%,3%,-8%,1%
COC(=O)c1sc(NC(=S)NC(=O)c2ccccc2F)nc1C,?,8.5µM*,-15%,1µM*,-4%,?
COc1cccc(C(=S)N2CCCC2)c1OC,-6%,-19%,/,-11%,/,-5%
Cc1ccc2nc(-c3ccc(N4CCOCC4)cc3)c(Nc3ccccc3C)n2c1,/,1.9µM*,?,/,/,/
COc1ccc(C(=O)OCC(=O)Nc2c(C)n(C)n(-c3ccccc3)c2=O)cc1,1%,/,/,/,/,/
Cc1nn(-c2ccccc2)c(C)c1/C=N/NC(=O)c1cc(-c2ccccc2)n[nH]1,-15%,?,4%,-18%,0%,-7%
O=C(NC1=NCCS1)c1cc(-c2cccnc2)nc2ccccc12,-3%,?,-11%,5%,-3%,-1%
CC(=O)c1cccc(NC(=O)Nc2ccc(C(=O)N3CCCC3)cc2)c1,-19%,6.7µM*,-2%,13%,?,26%
Cc1cc(C)n(C(N)=NC(=O)c2ccc([N+](=O)[O-])cc2)n1,?,?,/,2.5µM*,/,2.8µM*
CC(=O)COc1ccc2c(C)c(C)c(=O)oc2c1,?,1%,-7%,?,-3%,6%
Cc1ccccc1Oc1cccc(C(=O)/C(C#N)=C/N(C)C)c1,?,?,-15%,2%,14%,2%
COC(=O)c1sc(NC(=O)c2ccco2)nc1C,16%,?,8%,22%,?,14%
O=C(CC(c1ccccc1)c1cc(Cl)ccc1O)NCCCN1CCOCC1 (stereo not drawn),-9%,-1%,/,2%,/,1%
SMILES,ELG1 genotox,FLuc counter,SMN2 splice enh,Rab9 promoter act,KinaseGlo FLuc,NPC1 promoter act
Cc1cc(=O)oc2cc(OC(=O)c3ccco3)ccc12,0%,17µM*,/,-8%,-11%,0%
Cc1ccc(O)c(N=Nc2ccc(S(=O)(=O)N3CCCC3)cc2)c1,9%,15µM*,/,?,/,?
O=C(COC(=O)c1ccc[n+]([O-])c1)Nc1cc([N+](=O)[O-])ccc1Cl,0%,/,/,/,/,/
COc1cccc(CNc2cc(C)nc3nc(-c4ccc(C)cc4)nn23)c1,/,1.7µM*,/,/,/,/
O=C(Nc1ccc2c(c1)CCC2)c1cnccn1,6.5µM*,12µM*,13µM*,3.2µM*,-18%,3.5µM*
CCN(CC)CCCCCCCCOC(=O)c1cc(OC)c(OC)c(OC)c1,18µM*,7%,22%,-16%[46.1 µM],-2%,-11%[46.1 µM]
O=C(Nc1ccc(Cl)c(Cl)c1)Nc1ccc(Br)cc1F,-2%,-16%,-22%,0%,4%,-1%
CC(C)[C@@H](CO)NC(=O)c1ccc2c3n(nc2c1)-c1ccccc1CO3,?,1.7µM*,/,?,/,0.5µM*
O=C(c1cccc(F)c1)N1CCC2(CCN(Cc3ccccc3)CC2)CC1,/,/,1%,/,-2%,/
CC1(C)N=C(N)N=C(N)N1CCCCc1ccccc1,/,/,-63%[9.22 µM],/,-9%[7.66 µM],/
COc1ccc(-c2csc(C)n2)cc1,20%,19µM*,-5%,11%,-5%,12%
Cc1cc(C(=O)NCCc2ccc(Cl)cc2)c2c(C)nn(-c3ccccc3)c2n1,/,0%,/,/,/,/
Cc1ccc(CN2C(=O)C3(c4ccccc42)N(c2cccc(F)c2)C(=O)CS3(=O)=O)cc1 (stereo not drawn),/,5%,/,/,/,/
Cc1ccc(C(=O)Nc2ccc(Br)c(C(F)(F)F)c2)cc1,-1%,13µM*,33%,?,-2%,?
CCOc1ccc(C(=O)OCc2cc(=O)n3nc(C(C)C)sc3n2)cc1,/,2%,/,/,/,/
O=[N+]([O-])c1ccc(NCc2ccc(Cl)cc2)nc1,?,15µM*,/,?,/,?
O=C(N/N=C/c1c(Cl)cccc1Cl)c1cccc(F)c1,17%,-7%,-3%,24%,-1%,12%
CCn1cc(C(=O)N2CCN(c3cc(C)ccc3C)CC2)c(=O)c2cc(S(=O)(=O)N3CCCCC3)ccc21,/,-4%,-1%,/,/,/
CCN(CC)S(=O)(=O)c1ccc(NC(=O)c2cc3ccc4cccnc4c3[nH]2)cc1,/,-3%,/,/,/,/
CCNC(=O)c1cnc2sc(N3CCCCCC3)nn2c1=O,/,5%,/,/,/,/
CCOc1ccc(C(=O)NCC(=O)N2CCCCCCC2)cc1,-1%,-3%,/,0%,/,-1%
Cc1ccc(NC(=O)OCc2cccs2)cc1,2.9µM*,5.4µM*,/,1.1µM*,/,1.6µM*
CCCCOC(=O)CSc1nnc(-c2ccc(C)cc2)o1,/,?,4%,/,/,/
O=C(CN1C(=O)C2C3C=CC(C3)C2C1=O)Nc1ccc2c(c1)OCCO2 (stereo not drawn),?,17µM*,21%,3.5µM*,0%,?
CC(=O)Nc1ccc(NC(=O)C(C)OC(=O)CCC2CCCC2)cc1 (stereo not drawn),3%,-1%,/,-2%,/,-5%
COc1cccc(CNc2ncc(Br)cc2Br)c1O,14%,27µM*,18%,?,-1%,?
O=C(/C=C/c1ccc(O)c(O)c1)c1ccccc1O,?,8.5µM*,/,-18%,/,0%
